In the library only some 7.8% were active in any assay of this set; here they are far more common.
HCMV inh – human cytomegalovirus inhibition; HFF cells, HCMV-luciferase reporter, 72 h; stronger effect = lower value; activity change, negative = inhibition, % at 57.5 µM; 410,000 compounds, 4.5% hits; AID 1259415; in the data active = activity change below about -60%; inconclusive = no clear call, values can overlap the other calls; inactive = above about -39%
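Cell-based, HFFs, 1000 cells/well, 16 h 37C; cpds in DMSO + HCMV-luc, MOI 1 PFU/cell; 72 h 37C; OneGlo luminescence after 5 min RT; norm. to buffer vs Salinomycin 10uM.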
VACV mCherry inh – inhibitors of vaccinia virus infection (mCherry reporter signal); Potency, µM (series often up to 36.5 µM), inactives show at the highest dose activity change, negative = inhibition, usual class: inhibitors; Vaccinia virus mCherry reporter infection, fluorescence; 310,000 compounds, 0.63% hits; calls by dose curve; tested in A549 cells; also: potency is read from the fitted curve at half-maximal effect; nearly all actives have a fitted effect of over 35% in size
HCV inhibitor – inhibitors of hepatitis C virus infection; Huh7.5.1 HCVcc-Cre infection, luciferase reporter, 44 h; Potency, µM (top dose mostly 41.8 µM), inactives show at the highest dose activity change, negative = inhibition, most hits filed as inhibitors; 340,000 compounds, 3.4% hits; active = well fitted inhibition curve with a large enough effect; inconclusive = small, poorly fitted or top-dose-only effect, or another doubt; inactive = no such curve, though single readings can be large or run the other way; also: potency is read from the fitted curve at half-maximal effect
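Seed cells (1,000/well) for 4 h; treat with compound and infect with HCVcc-Cre, moi about 0.5. Incubate 44 h, then detect luciferase activity.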
Lassa entry inh – blocks Lassa virus binding to or entry into cells. Lassa virus pseudotype entry inhibition, cell reporter. Potency, µM (doses to about 37.9 µM), without a hit: top-dose activity change, negative = inhibition, usual class: inhibitors. 300,000 compounds, 1.2% hits. AID 540256; calls by dose curve; tested in HEK293 cells; also: potency is read from the fitted curve at half-maximal effect; nearly all actives have a fitted effect of over 50% in size
Vaccinia Venus – vaccinia inhibition (Venus reporter); Vaccinia virus Venus reporter expression, fluorescence; Potency, µM (highest dose often 36.5 µM), inactives show at the highest dose activity change, negative = inhibition, most hits filed as inhibitors; 330,000 compounds, 0.46% hits; calls by dose curve; tested in A549 cells; also: potency is read from the fitted curve at half-maximal effect; nearly all actives have a fitted effect of over 30% in size
Marburg entry inh – Marburg virus entry inhibition | 300,000 compounds, 1.8% hits | AID 540276 | Potency, µM (series often up to 37.8 µM), for inactives: at the top dose activity change, negative = inhibition, actives largely listed as inhibitors | Marburg virus pseudotyped entry inhibition, cell reporter; calls by dose curve; tested in HEK293 cells; also: potency is read from the fitted curve at half-maximal effect
* marks the source's active call; other numbers are inactive results; i = inactive; ? = inconclusive; . = no result given; [ ] = dose if it differs, or a comment. % is scaled to controls: 0 for no effect and ±100 for the full control effect.

SMILES	HCMV inh	VACV mCherry inh	HCV inhibitor	Lassa entry inh	Vaccinia Venus	Marburg entry inh
C[C@@H]1[C@@H](c2ccccc2)Cc2nc3ccccc3nc2C[C@H]1C(=O)N1CCCC1	.	.	.	.	.	-14.8%[14.2 µM]
O=C(CCN1C(=O)C2C3C=CC(C4CC34)C2C1=O)Oc1ccc(Br)cc1 (stereo not drawn)	-6.4	i	-0.8%	16.5%[46.1 µM]	-24.4%	?
CCc1c(C)sc(NC(=O)c2cc(-c3ccc(OC)c(OC)c3)on2)c1C#N	10.0	-16.8%	-18.1%	16.4%[46.1 µM]	-11.4%	-13.3%[46.1 µM]
COC(=O)Cn1c(=O)c2c(nc3n2CCCN3CCc2ccccc2)n(C)c1=O	-64.0*	-9.8%	-0.7%	-0.8%[46.1 µM]	-7.1%	5.4%[46.1 µM]
Cc1oc(-c2ccccc2Cl)nc1CSc1nc2ncccc2[nH]1	?	-16.2%	.	10.4%[46.1 µM]	-20.3%	.
CCCCCCCOc1ccc(OC(=O)c2cccnc2)cc1	-6.1	-0.7%	?	-29.7%	6.2%	-22.9%
CCCCNC(=O)COC(=O)c1c2c(nc3ccccc13)/C(=C/c1cccs1)CC2	77.8	-12.6%	2.24µM*	?	?	?
Cc1cc(N(C)C)ccc1/C=C/c1ccnc2ccccc12	.	-19.3%	.	.	17.8%	.
CCCCCCCCCCCCCCCC[N+](C)(C)CCl	?	-17.5%	12.0%	6.5%	?	14.8%
COc1cc(NC(=O)N2CCc3nc(NCc4cccc(Oc5ccccc5)c4)ncc3C2)cc(OC)c1OC	-92.1*	10µM*	.	.	?	.
CCC(C)C(=O)Nc1nc(C)c(-c2csc(Nc3cc(Cl)ccc3OC)n2)s1 (stereo not drawn)	?	-19.2%	?	.	-22.4%	.
COc1ccc([N+](=O)[O-])cc1N(CC(O)CN(CC(C)C)CC(C)C)S(=O)(=O)c1ccccc1 (stereo not drawn)	75.9	-9.8%	-19.6%	4.7%	-7.8%	11.6µM*
NS(=O)(=O)c1ccc(N/N=C/c2ccc(O)cc2O)c([N+](=O)[O-])c1	-78.3*	?	-28.1%	.	-25.4%	.
N#Cc1c(NC(=O)COC(=O)c2ccc(O)cc2O)sc2c1CCC2	?	.	7.08µM*	.	.	.
O=C(NC(=S)Nc1nc(-c2ccccc2)cs1)c1cccnc1	16.7	?	6.2%	13.8%	-25.7%	-3.2%[46.1 µM]
COc1coc(C(O)CN)cc1=O (stereo not drawn)	-32.5	-19.9%	5.7%	-0.4%	-0.8%	-0.5%[46.1 µM]
Nc1cc2nsnc2cc1Br	-107.0*	?	?	-46.5%	?	?
O=C(c1ccc2c(c1)N(Cc1cccc(Cl)c1)C(=O)c1ccccc1S2=O)N1CCC(Cc2ccccc2)CC1 (stereo not drawn)	?	-15.2%	.	?	-12.6%	.
O=C1/C(=C/c2ccc([N+](=O)[O-])cc2)Oc2cc(O)ccc21	-89.1*	-18.5%	-25.9%	?	-9.0%	?
COCC1CCCN(Cc2ccc3c(c2)CN(C(=O)c2cccnc2OC)CCO3)C1 (stereo not drawn)	.	-9.9%	.	.	?	.
COc1ccccc1OCC(=O)O	55.0	.	19.6%	15.2%	-11.0%	4.0%
c1nc(NCCN2CCOCC2)c2c3c(sc2n1)CCCCC3	0.8	.	15.0%	-7.2%	.	-3.8%
CC(=O)CCC(C)=O	5.4	12.6µM*	17.8%	.	?	.
Cc1ccc2nsnc2c1S(=O)(=O)N(Cc1ccco1)Cc1cc2cccc(C)c2[nH]c1=O	8.6	.	?	?	.	-22.2%
CCN(CC)c1ccc(NC(=O)COCc2cc(-c3ccc4c(c3)OCO4)on2)c(C)c1	-17.2	-1.5%	.	-11.4%[46.1 µM]	-26.3%	.
SMILES	HCMV inh	VACV mCherry inh	HCV inhibitor	Lassa entry inh	Vaccinia Venus	Marburg entry inh
CCOc1ccc(C(=O)Nc2cccc(C(=O)O)c2C)cc1Cl	?	i	-0.4%	9.2µM*	-8.5%	5.8µM*
C=CC[C@H](CC(=O)N(CCO)Cc1ccccc1)C(=O)N[C@H](COC(=O)[C@H](CC=C)CC(=O)OC(C)(C)C)Cc1c[nH]c2ccccc12	-11.5	-21.2%	25.1µM*	.	-27.8%	.
Clc1ccc(CN2CCCCCCC2)cc1Cl	8.9	-15.2%	-19.2%	-6.3%	-13.7%	11.3%
COc1c2c(cc3c1OCO3)C13C=CC(OC)CC1N(C2)CC3O (stereo not drawn)	.	-12.8%	.	.	-16.6%	.
COc1cc(OC)c(NS(=O)(=O)c2ccc3c(c2)NC(=O)CCS3)cc1Cl	-62.9*	-18.2%	.	-27.9%[46.1 µM]	-13.7%	.
CCc1ccc2nc(N3CCN(C(=O)c4ccccc4)CC3)sc2c1	?	-14.3%	.	-7.7%[46.1 µM]	-24.4%	.
O=C(NC1CCCCCC1)C1c2ccccc2C(=O)N1Cc1ccccc1Cl (stereo not drawn)	-5.5	-1.2%	.	-9.7%[46.1 µM]	-6.5%	?
CCOC(=O)CSC1=C(C#N)[C@H](c2ccc(C)cc2)[C@H](C(=O)OC)C(=O)N1	.	.	.	.	.	-15.2%[46.1 µM]
Cc1ccccc1C(=O)NCC(=O)Nc1ccc(C)c(S(=O)(=O)N2CCCCCC2)c1	-12.4	-10.9%	8.91µM*	?	-15.6%	?
Cc1nn(-c2ccc(N3CCCC3)nn2)c(C)c1CCC(=O)N1CCN(c2ccccc2F)CC1	-61.5*	-2.7%	.	-1.1%[46.1 µM]	-9.8%	.
Cc1ccc(-c2c[n+](Cc3cccc(Cl)c3)c3n2CCC3)cc1	-86.5*	-24.4%	-26.4%	?	-23.0%	?
COc1ccc(-c2cc(CNC(C)=O)on2)cc1	32.1	.	-5.6%	?	-6.6%	-21.8%[46.1 µM]
O=C(CN1CCN(c2ccccc2)CC1)Nc1ccccc1Sc1ccccc1	-29.1	-5.9%	?	?	-15.7%	4.47µM*
Cc1ccc(S(=O)(=O)N2CCOCC2)cc1NC(=O)c1cc(-c2ccccn2)nc2ccccc12	-69.8*	11.2µM*	?	.	?	.
CCCN1CNc2c(c(=O)[nH]c(=S)n2CCc2cccs2)C1	.	i	.	.	-16.2%	.
S=C(NCc1ccco1)Nc1cc(Cl)c(Cl)cc1Cl	?	-26.5%	25.1µM*	-16.9%	-25.1%	-18.2%
CCC[C@@H](/C=C/C(=O)OCC)NC(=O)C(F)(F)F	-4.6	.	.	.	.	.
CCOC(=O)c1c(-c2ccccc2)nc2ccccn12	-62.5*	.	-6.9%	?	.	3.2%
CCCCOC(=O)NC1CCc2cc(OC)c(OC)c(OC)c2-c2ccc(SC)c(=O)cc21 (stereo not drawn)	-79.8*	i	-30.0%	?	?	?
CN(Cc1cnc2nc(N)nc(N)c2n1)c1ccc(C(=O)NC(CCC(=O)O)C(=O)O)c2ccccc12 (stereo not drawn)	-101.2*	3.16µM*	-16.2%	?	?	?
CC(=O)N1CCN(c2nc3cc(C)ccc3cc2CN(C(=O)c2cccc3ccccc23)C2CC2)CC1	.	-16.8%	.	.	-4.9%	.
CCn1c2ccccc2c2cc(NC(=O)COc3ccc(OC)cc3)ccc21	-27.4	.	?	-12.1%	.	?
C/C(=N/NC(=O)c1ccc(C)s1)c1cccc(NC(=O)c2ccoc2C)c1	22.2	.	11.2µM*	.	.	.
Cc1nc(NC2=NCN(CCCN3CCOCC3)CN2)nc2c(C)cccc12	.	-13.3%	7.08µM*	?	-4.8%	?
CC(CCN1CCCCc2nc(C)c(C)cc21)=NO[C@@H](C)CN1CCCCc2nc(C)c(C)cc21	.	.	.	?	.	5.6%[14.2 µM]

Bioassay records from PubChem BioAssay.
